Laboratory results from PubChem BioAssay AID1224861 (National Center for Advancing Translational Sciences (NCATS), 2016).
Inconclusive results are not listed. The source made the active and inactive calls. The call rests on the fitted dose curve; in most records, active means well fitted cell-killing curve with a large enough effect; inconclusive means small, poorly fitted or top-dose-only effect, or effect the other way; inactive means flat fitted curve, though single readings scatter.

experiment: Compound cytotoxicity measured by an ATP content assay as a counter-screen for lead compounds in human astrocytes; conditions: human astrocytes viability, ATP luminescence; series mostly up to 46.1 µM; activity change, negative = cytotoxicity: at the top concentration
In short: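 Cytotoxicity expressed as percent inhibition of cell viability from ATP-dependent luminescence, read after 10 min at room temperature with 1:1 kit reagent. Compound exposure times matched the primary screens, e.g. 6, 24 or 72 h, in cultured human astrocytes.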

Row | Compound | activity change, negative = cytotoxicity | Potency
1 | Cc1oncc1C(=O)Nc1ccc(C(F)(F)F)cc1 | -12.6% (inactive) | 
2 | CCCCC1C(=O)N(c2ccccc2)N(c2ccc(O)cc2)C1=O (stereo unspecified) | -16.9% (inactive) | 
3 | Oc1ccc(/C=C/c2cc(O)cc(O)c2)cc1 |  | 10.9 µM (active)
4 | CC[C@@]1(O)C[C@H](O[C@H]2C[C@H](N(C)C)[C@H](O[C@H]3C[C@H](O)[C@H](O[C@H]4CCC(=O)[C@H](C)O4)[C@H](C)O3)[C@H](C)O2)c2c(cc3c(c2O)C(=O)c2c(O)cccc2C3=O)[C@@H]1C(=O)OC | -27.8% (inactive) | 
5 | COc1cccc2c1C(=O)c1c(O)c3c(c(O)c1C2=O)C[C@@](O)(C(=O)CO)C[C@@H]3O[C@H]1C[C@H](N)[C@H](O[C@@H]2CCCCO2)[C@H](C)O1 | -21.9% (inactive) | 
6 | O=C(C=CC=Cc1ccc2c(c1)OCO2)N1CCCCC1 | -18.9% (inactive) | 
7 | CCCCCNC(=O)N1CCC(CN(Cc2ccc(Cl)cc2)Cc2ccc([N+](=O)[O-])s2)C1 (stereo unspecified) | 10.8% (inactive) | 
8 | COc1cc(NC(C)CCCN)c2ncccc2c1 (stereo unspecified) | 10.6% (inactive) | 
9 | COc1cc2nc(-c3ccc(N4CCN(C)CC4)cc3)nc(NCCN3CCOCC3)c2cc1OC | -8.43% (inactive) | 
10 | Cc1[nH]c(C=C2C(=O)Nc3ccccc32)c(C)c1CCC(=O)O | -0.919% (inactive) | 
11 | O=C(O)Cc1ccc(-c2ccccc2)cc1 | 18.3% (inactive) | 
12 | CC(C)c1ccc2oc3nc(N)c(C(=O)O)cc3c(=O)c2c1 |  | 2.75 µM (active)
13 | Oc1cc(O)cc(/C=C/c2ccc(O)c(O)c2)c1 |  | 8.69 µM (active)
14 | O=c1cc(-c2ccccc2)oc2cc(O)cc(O)c12 | -1.78% (inactive) | 
15 | O=C(/C=C/c1ccccc1)NCCO | 2.38% (inactive) | 
16 | CC(C(=O)O)c1ccc2c(c1)[nH]c1ccc(Cl)cc12 (stereo unspecified) | 5.69% (inactive) | 
